PubChem BioAssay
Values joined by “and” are separate entries in the source; they are usually repeats but may differ in a detail not shown here. Equal entries are not always repeated. Active and inactive are the calls of the source.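 The calls were made as follows, unless noted: active = normalized viability below 100% at a tested concentration; inactive = the rest.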

Legend:
[1] = stimulators of nuclear beta-catenin in C2C12, primary screen, imaging, WNT3A-conditioned medium, mouse C2C12, NPC library (AID 1117326; in the data active = nuclear beta-catenin stimulation mostly above about 4.2%, no sharp cut-off; inactive = mostly below about 10%); conditions: stronger effect = higher value
[2] = stimulators of insulin release from INS-1E, primary screen, cell-based, 5 mM glucose, NPC library (AID 1117329;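 active = compound raises insulin release from rat beta cells at 5 mM glucose, no numeric limit stated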); conditions: rat INS-1E insulin secretion, at 10 µM, stronger effect = higher value
[3] = growth inhibition of GSK3B-pretreated HCT116 cells – cell-based, CellTiter-Glo, 0.2 to 20 µM (AID 1117336;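 active = compounds lowering colon cancer cell viability after pretreatment blocking the GSK3B kinase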); conditions: HCT116 viability after GSK3B inhibitor, at 20 µM, stronger effect = higher value
[4] = inhibition of endothelial tube formation, primary screen, imaging, VEGF stimulated, CD31 staining, tube area, NPC library (AID 1117340;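 active = compound that reduces growth-factor-driven endothelial tube area in a mixed cell culture, no cutoff stated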); conditions: VEGF-stimulated ADSC/ECFC co-culture, at 10 µM, stronger effect = higher value
[5] = glucagon-like peptide 1 release enhancers, primary assay, NCI-H716 cell line, NPC library (AID 1117341;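 active = compound raises GLP1 secretion from the human gut endocrine cells, with no numeric limit stated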); conditions: NCI-H716 cells, at 10 µM, stronger effect = higher value
[6] = HCT116 colon cancer cell growth inhibition, primary screen, CellTiter-Glo luminescence, NPC library (AID 1117342;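 active = compounds that lower survival of HCT116 colon cancer cells in the luminescence readout, no numeric limit stated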); conditions: at 20 µM (top of the series)
[7] = CellTiter-Glo luminescent readout of SW480 viability loss, NPC library primary (AID 1117343;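 active = compounds that lower viability of the colon cancer cells in the luminescence readout, with no numeric limit stated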); conditions: CellTiter-Glo luminescence; at 20 µM (top of the series) unless noted
[8] = decreased DLD-1 cellular survival, CellTiter-Glo luminescent readout, NPC compound collection, primary HTS (AID 1117346;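 active = compounds that lower survival of DLD-1 colon cancer cells in the luminescence readout, no cutoff given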); conditions: DLD-1 viability, CellTiter-Glo luminescence; at 20 µM (top of the series)
[9] = differential killing of epithelial or mesenchymal cells, primary screen, imaging, PC-3E GFP, TEM4-18 mCherry, co-culture (AID 1345086;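 active = compounds killing one labelled cell type while sparing the other, by normalised counts and ratio limits, not self-fluorescent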;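 as to all read-outs here: cells exposed to compound for 72 h before imaging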;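 as to red/green cell ratio (normalised): normalised mesenchymal count divided by normalised epithelial count so high means epithelial killing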); conditions: imaging cell counts, at 1 µM; for red/green cell ratio (normalised): actives lie on both sides, counts scaled to control wells, 1 = unselective
[10] = sensitizers of A549 cells to miR-34 induction, primary screen, imaging, A549 dox-inducible miR-34, nuclei and caspase counts (AID 1347080;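 active = compounds whose cell count with miR-34 switched on is under 0.7 times the count with it off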); conditions: A549 miR-34 inducible, Hoechst nuclei count, 48 h
[11] = survival rescue of mitochondrial mutant cells in low glucose, primary screen, MELAS cybrids, Rieske KO mouse fibroblasts, CellTiter-Glo (AID 1508586;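 active = mean z-score across replicates of 1.96 or higher in either the MELAS or the Rieske mutant cell line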;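 also: z relative to plate mean and SD of compound and empty wells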)
[12] = ovarian cancer cell viability with rucaparib, profiling panel, oncology-focused library, rucaparib conditional (AID 1508598); conditions: patient-derived ovarian cancer cells, CellTiter-Glo viability, 144 h, stronger effect = lower value
[13] = measured here: epithelial PC-3E GFP cell survival
[14] = measured here: mesenchymal TEM4-18 mCherry cell survival
[15] = stronger effect = lower value, cell number ratio, induced over uninduced
[16] = measured here: relative caspase fold change +Dox/-Dox
[17] = measured here: total cells with miR-34 induction, stronger effect = lower value
[18] = measured here: total cells without miR-34 induction
[19] = MELAS cybrid survival, CellTiter-Glo 48 h, stronger effect = higher value
[20] = Rieske KO mouse fibroblast survival, CellTiter-Glo 72 h
[21] = at 0.000305 µM, OCI-C5x cells, with rucaparib 10 µM, 100% = cells with rucaparib alone
[22] = at 0.000305 µM, OCI-C5x cells, without rucaparib
[23] = at 0.000305 µM, OCI-P5x cells, with rucaparib 20 µM, 100% = cells with rucaparib alone
[24] = at 0.000305 µM, OCI-P5x cells, without rucaparib
[25] = at 0.00122 µM, OCI-C5x cells, with rucaparib 10 µM, 100% = cells with rucaparib alone
[26] = at 0.00122 µM, OCI-C5x cells, without rucaparib
[27] = at 0.00122 µM, OCI-P5x cells, with rucaparib 20 µM, 100% = cells with rucaparib alone
[28] = at 0.00122 µM, OCI-P5x cells, without rucaparib
[29] = at 0.00488 µM, OCI-C5x cells, with rucaparib 10 µM, 100% = cells with rucaparib alone
[30] = at 0.00488 µM, OCI-C5x cells, without rucaparib
[31] = at 0.00488 µM, OCI-P5x cells, with rucaparib 20 µM, 100% = cells with rucaparib alone
[32] = at 0.00488 µM, OCI-P5x cells, without rucaparib

COc1cc2ncnc(Nc3ccc(F)c(Cl)c3)c2cc1OCCCN1CCOCC1
nuclear beta-catenin stimulation ([1]; at 10 µM): 78.2% (active) | nuclear beta-catenin stimulation ([1]; stimulation, at 2 µM): 2.5% | insulin secretion stimulation [2]: 0.7% (inactive) | viability decrease [3]: 44.5% (inactive) | tube area decrease [4]: 65.5% (active) | GLP1 secretion stimulation [5]: -2.9% (inactive) | inhibition of viability [6]: 98.7% (active) | viability decrease (inhibition) [7]: 101% (active) | viability decrease (inhibition) [8]: 98.1% (active) | red/green cell ratio (normalised) [9]: 1.15 (inactive) | normalised cell number [9, 13]: 0.79 | normalised cell number [9, 14]: 0.91 | fold change [10, 15]: 0.786 (inactive) and 0.938 (inactive) and 0.793 (inactive) | fold change [10, 16]: 1.64 and 1.38 and 1.39 | cell count [10, 17]: 4800 and 6990 and 6580 | cell count [10, 18]: 6110 and 7460 and 8300 | z-score [11, 19]: -0.609 (inactive) and 0.334 and 0.781 (inactive) | z-score [11, 20]: -0.845 and 2.09 and 1.88 | viability [12, 21]: 94.6% (active) | viability [12, 22]: 94.5% (active) | viability [12, 23]: 100% (inactive) | viability [12, 24]: 100% (inactive) | viability [12, 25]: 98.1% (active) | viability [12, 26]: 93.8% (active) | viability [12, 27]: 106% (inactive) | viability [12, 28]: 100% (inactive) | viability [12, 29]: 95.1% (active) | viability [12, 30]: 102% (inactive) | viability [12, 31]: 95.6% (active) | viability [12, 32]: 100% (inactive) | viability ([12]; at 0.0195 µM, OCI-C5x cells, with rucaparib 10 µM, 100% = cells with rucaparib alone): 109% (inactive) | viability ([12]; at 0.0195 µM, OCI-C5x cells, without rucaparib): 98% (active) | viability ([12]; at 0.0195 µM, OCI-P5x cells, with rucaparib 20 µM, 100% = cells with rucaparib alone): 98.7% (active) | viability ([12]; at 0.0195 µM, OCI-P5x cells, without rucaparib): 96.3% (active) | viability ([12]; at 0.0781 µM, OCI-C5x cells, with rucaparib 10 µM, 100% = cells with rucaparib alone): 101% (inactive) | viability ([12]; at 0.0781 µM, OCI-C5x cells, without rucaparib): 92% (active) | viability ([12]; at 0.0781 µM, OCI-P5x cells, with rucaparib 20 µM, 100% = cells with rucaparib alone): 98.6% (active) | viability ([12]; at 0.0781 µM, OCI-P5x cells, without rucaparib): 100% (active) | viability ([12]; at 0.313 µM, OCI-C5x cells, with rucaparib 10 µM, 100% = cells with rucaparib alone): 101% (inactive) | viability ([12]; at 0.313 µM, OCI-C5x cells, without rucaparib): 99.7% (active) | viability ([12]; at 0.313 µM, OCI-P5x cells, with rucaparib 20 µM, 100% = cells with rucaparib alone): 88.2% (active) | viability ([12]; at 0.313 µM, OCI-P5x cells, without rucaparib): 101% (inactive) | viability ([12]; at 1.25 µM, OCI-C5x cells, with rucaparib 10 µM, 100% = cells with rucaparib alone): 103% (inactive) | viability ([12]; at 1.25 µM, OCI-C5x cells, without rucaparib): 94.5% (active) | viability ([12]; at 1.25 µM, OCI-P5x cells, with rucaparib 20 µM, 100% = cells with rucaparib alone): 98.4% (active) | viability ([12]; at 1.25 µM, OCI-P5x cells, without rucaparib): 97.2% (active) | viability ([12]; at 5 µM, OCI-C5x cells, with rucaparib 10 µM, 100% = cells with rucaparib alone): 56.7% (active) | viability ([12]; at 5 µM, OCI-C5x cells, without rucaparib): 72% (active) | viability ([12]; at 5 µM, OCI-P5x cells, with rucaparib 20 µM, 100% = cells with rucaparib alone): 86.8% (active) | viability ([12]; at 5 µM, OCI-P5x cells, without rucaparib): 99.3% (active)

O=C(CCCCCCC(=O)Nc1ccccc1)NO
nuclear beta-catenin stimulation ([1]; at 10 µM): 7.6% (inactive) | nuclear beta-catenin stimulation ([1]; stimulation, at 2 µM): 7.1% | insulin secretion stimulation [2]: -1.2% (inactive) | viability decrease [3]: 53.5% (active) | tube area decrease [4]: 103% (active) | GLP1 secretion stimulation [5]: 0.5% (inactive) | inhibition of viability [6]: 108% (active) | viability decrease (inhibition) [7]: 110% (active) | viability decrease (inhibition) [8]: 58% (active) | red/green cell ratio (normalised) [9]: 1.29 (inactive) | normalised cell number [9, 13]: 0.33 | normalised cell number [9, 14]: 0.42 | fold change [10, 15]: 1.09 (inactive) and 1.01 (inactive) and 0.979 (inactive) | fold change [10, 16]: 0.756 and 1.04 and 1.07 | cell count [10, 17]: 1690 and 5020 and 1390 | cell count [10, 18]: 1540 and 4980 and 1420 | z-score [11, 19]: 0.575 (inactive) and -2.2 (inactive) | z-score [11, 20]: 0.979 and -1.4 | viability [12, 21]: 108% (inactive) | viability [12, 22]: 108% (inactive) | viability [12, 23]: 87.7% (active) | viability [12, 24]: 91.8% (active) | viability [12, 25]: 112% (inactive) | viability [12, 26]: 106% (inactive) | viability [12, 27]: 83% (active) | viability [12, 28]: 97.1% (active) | viability [12, 29]: 113% (inactive) | viability [12, 30]: 110% (inactive) | viability [12, 31]: 109% (inactive) | viability [12, 32]: 96.9% (active)
